# ± gives the standard deviation.
# Test system: MILI (PIWIL2) piRISC loaded with L1MC piRNA (26 nt)
# Assay: pre-steady-state target cleavage rate (min^-1); guide: L1MC piRNA 5'p-UAACUAAAUACUAUGCAAGCUGUAGG; MIWI and MILI are mouse PIWI proteins and EfPiwi is from a freshwater sponge; tags in brackets are library labels; higher = faster piRNA-guided slicing of the target
# Conditions: auxiliary factor: 500 nM mouse GTSF1
# Summary of the method: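 At 33 °C in HEPES–potassium acetate buffer, a transcribed, DNA-blocked target RNA library […] was exposed for 0–8 or 0–960 min to 1 nM active affinity-purified piRISC carrying a single synthetic guide, with or without 500 nM GTSF1 partner protein. Uncleaved targets were sequenced and normalised to depth and to weakly complementary targets. With three trials pooled and k3 capped at 0.0001 min^-1, a burst-and-steady-state fit produced the pre-steady-state cleavage rate.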
# 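Also: 1 nM active piRISC with 0.1 nM target library at 33 °C single turnover.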
row,Sequence,pre-steady-state target cleavage rate
1,UCCUGGAUGAGCUUGCAUACUAUUAAGUUA,0.00607 ± 0.0038
2,UCCUGGAACAGCUUGCAUAGAAAUUAGUUA,0.0351 ± 0.0085
3,UCCUCCUACUCGUUGCAUAGUAUUUACAAA,0.0372 ± 0.012
4,UCCUGGAACAGCUUGCAUAGUAAUUACAAA,0.0522 ± 0.019
5,UCCUGGAUGUCCUUGCAUUGUAUUUAGUAA,0.0421 ± 0.015
6,UCCUGCUACAGCUUCGAUAGUAUUUAGAAA,0.0541 ± 0.017
7,UCCUGCUACAGGAUGCAUAGUAUUUAGAAA,0.0163 ± 0.0074
8,UCCUGGAACAGCUUGCAUAGUAUUUUGUAA,0.0402 ± 0.012
9,UCCUGGAACAGCAUGCAUAGUAUUUUCAAA,0.066 ± 0.018
10,UCCUGGAUGAGCUACCAUAGUAUUUAGAAA,0.00557 ± 0.0043
11,UCCUGGUACAGCUUGCAUAGUAAUUACUUA,0.00729 ± 0.0052
12,UCCUGGAUGUCCUUGCAUAGUUUUUAGAUA,0.00584 ± 0.0044
13,UCCUCCUACAGCUUCCAUAGUAUUUAGUUA,0.0831 ± 0.025
14,UCCUGGAUCAGCUUCCAUAGAAUUUAGUUA,0.0103 ± 0.0054
15,UCCUGCUACAGCUUGCAAUGUAUUUAGAAA,0.0407 ± 0.013
16,UCCUGGAUGAGCUUGCAUAGUAUUUACUUA,0.0753 ± 0.019
17,UCCUGGUACAGCUUGCAAAGUAUAUAGUUA,0.0931 ± 0.016
18,UCCUGGAUGUCGAUGCAUAGUAUAUAGUAA,0.063 ± 0.013
19,UCCUGGAUGAGCUUGCAUAGUAUUUAUUUA,0.0843 ± 0.024

row,Sequence,pre-steady-state target cleavage rate
1,UCCUGGAACAGGAAGCAUAGUAUUUAGAAA,0.049 ± 0.011
2,UCCUGGAACAGCUUGCAUAGUAUAUAGAUA,0.0877 ± 0.022
3,UCCUGGAUCAGCUUGCAUACUAUAUAGUUA,0.018 ± 0.0043
4,UCCUGGAUGACCUUGCAUAGUAUUUACAAA,0.114 ± 0.033
5,UCCUGCUACAGCUUGCAUAGUAUAUUCAAA,0.209 ± 0.059
6,UCCUGCUACAGCUACGAUAGUAUUUAGUAA,0.185 ± 0.035
7,UCCUGGAUCAGCUUGCAUAGUAAUUAGAAA,0.0807 ± 0.02
8,UCCUGCUACAGCAAGCAUAGUAUUUAGAAA,0.217 ± 0.052
9,UCCUGGAUGUCGAAGCAUAGUAUGUAGUUA,0.0113 ± 0.0045
10,UCCUGGAUGUCGAUUCAUAGUAUUUAGUUA,0.0157 ± 0.0044
11,UCCUGCUACAGCUUGCUUAGUAUUUAGAAA,0.0602 ± 0.019
12,UCCUGGAUGUGCUUGCUUAGUAUUUAGAUA,0.141 ± 0.032
13,UCCUGGAUGUCGAAGCAUAAUAUUUAGUUA,0.0097 ± 0.0039
14,UCCUGGAUGUGCUUGCAAUAGUAUUUAGUUA,0.00398 ± 0.0037
15,UCCUGGAUGUCGAAGCAUAGUAUUUGAGUUA,0.0579 ± 0.012
16,UCCUGGAUCAGCUUGCAUAGAAAUUAGUUA,0.0245 ± 0.0096
17,UCCUCCUACAGCUACGAUAGUAUUUAGUAA,0.174 ± 0.024
18,UCCUGGAUCAGGUUGCAUAGUAUUUACAAA,0.0312 ± 0.011

# Same assay, conditions: auxiliary factor: none (no GTSF1)
row,Sequence,pre-steady-state target cleavage rate
1,UCCUGGAUGUCGAACGUAAGUAAUAAGUUA,< 0.0001
2,UCCUGGAUGUCGAACCAUACUAUUUAGUUA,< 0.0001
3,UCCUGGAACAGCUUCGAUAGUAUUUACAAA,< 0.0001

# Source: the supplement of paper PMC10338343
